Experimental data as given in PubChem BioAssay AID1878 (Sanford-Burnham Center for Chemical Genomics, 2009).
About 200 (20%) of roughly 1,000 compounds were called active. Only a sample is shown. Potency and affinity values are given separately. Unmarked numbers belong to inactive results. Rule as the data show it: active = inhibition above about 55%; inactive = the rest.

Molecular target: Dual specificity protein phosphatase 3 (Homo sapiens) (UniProt P51452)
Experiment: VHR1 phosphatase inhibitors, biochemical (AID 1878)
Details: recombinant VHR phosphatase, fluorogenic substrate; at 13.3 µM; stronger effect = higher value

Dual specificity protein phosphatase 3 (Homo sapiens), sequence (P51452 whole entry, looked up): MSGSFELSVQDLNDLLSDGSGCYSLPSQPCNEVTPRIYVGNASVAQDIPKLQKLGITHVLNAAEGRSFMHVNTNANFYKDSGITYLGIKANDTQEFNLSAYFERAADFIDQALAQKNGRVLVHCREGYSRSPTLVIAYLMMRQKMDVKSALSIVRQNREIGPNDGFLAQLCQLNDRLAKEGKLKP

Compound	inhibition
CC1=C(C(=O)OC(C)C)C(c2ccccc2)NC(=O)N1C (stereo not given)	6.5%
O=C(CCCC(=O)N(CC(=O)NC1CCCC1)c1cccc(F)c1)Nc1ccccn1	-10.4%
CCN(CC)CCCN(Cc1cc2cc3c(cc2[nH]c1=O)OCO3)C(=S)NCCCN(C)C	-12.7%
COC(=O)c1ccccc1NC(=O)CCS(=O)(=O)c1ccc(Br)cc1	89.7% (active)
COc1ccc(NC(=O)CN(C)S(=O)(=O)c2ccc3[nH]c(=O)oc3c2)cc1	12.6%
CN(C(=O)COC(=O)c1cc(F)c(F)cc1Cl)c1ccccc1	-7.5%
O=C(CN1CCCCC1)N/N=C/c1cccc(Cl)c1	-9.7%
CCn1c(C)c(C)c2cc(C(=O)NCCCN3CCCCC3C)ccc21 (stereo not given)	-4.1%
O=C(O)CC1OCC=C2CN3CCC45c6ccccc6NC4C1C2CC35 (stereo not given)	-2.6%
COc1nc(Nc2nc3ccccc3c(=O)[nH]2)nc2ccc(C)cc12	89.8% (active)
COc1ccc(CN2CCNC(=O)C2CC(=O)NCC2CCOCC2)c(C)c1C (stereo not given)	15.1%
COc1cc(C(=O)NCC2(c3ccccc3)CCCC2)ccc1OC(C)C	-7.1%
Cc1[nH][nH]c(=O)c1C(c1cc(Br)ccc1O)c1c(C)[nH][nH]c1=O	3.3%
COc1ccc(S(=O)(=O)N2CCCOC2CNC(=O)C(=O)NC2CCCC2)cc1 (stereo not given)	-10.2%
c1ccc(-c2ccnc3nc(N4CCN(c5ccccc5)CC4)nn23)cc1	19%
O=C(NC(=O)c1ccccc1)Nc1ccccc1	2.5%
COCCNC(=O)CN1N=C(c2ccc(C)cc2)CCC1=O	6.3%
Cc1cccc(CSc2[nH]c(=O)ncc2C)c1	1%
O=C(Nc1cccc(F)c1)c1ccc2ncsc2c1	-14.9%
O=C(COc1ccccc1Cl)N1CCCCCCC1	-0.6%

Compound	inhibition
CCc1cc(=O)oc2c(C)c(OCC(=O)NCCCN3CCOCC3)ccc12	3.5%
COc1cc(/C=C2/C(=O)NN(c3ccc(Cl)cc3)C2=O)cc(OC)c1O	17.9%
CC(C)Cn1c(C23CC4CC(CC(C4)C2)C3)n[nH]c1=S	10%
COC(=O)CCCC(=O)N1CCC(n2nccc2NC(=O)CCOc2ccccc2)CC1	7.4%
CCc1cc2c(C)ccc(C)c2nc1SCC(=O)Nc1c[nH]c(=O)[nH]c1=O	27.1%
Cc1cc(C)c(S(=O)(=O)/N=C2/C=C(Sc3ncn[nH]3)C(=O)c3ccccc32)cc1C	15.8%
COc1cc(CNc2ccc(N3CCOCC3)cc2)ccc1OCC(=O)NC(C)(C)C	2.1%
CCC(=O)NC1=C(Nc2ccc(N)cc2)C(=O)c2ccccc2C1=O	-7.2%
COc1cc2ccccc2cc1C(=O)NC(=S)Nc1cccc(C(=O)O)c1	55% (active)
Cc1ccc(CNc2ccc(N3CCOCC3)c(Cl)c2)cc1	8%
CCN(CC)CCC(=O)N1c2ccccc2CCc2ccc(NC(=O)OC(C)C)cc21	3.9%
Cc1cc(-c2ccc(C)c(S(=O)(=O)NCCCN(Cc3ccccc3)C(C)C)c2)on1	3.1%
Cn1c(=O)[nH]c(=O)c2c1nc(N1CCNCC1)n2Cc1ccccc1Cl	0.7%
Cc1cc(C)c(S(=O)(=O)NCC2CCC(C(=O)NCCCN3CCC(C)CC3)CC2)c(C)c1 (stereo not given)	-3.9%
O=C(CC12CC3CC(CC(C3)C1)C2)NCc1ccc(F)cc1	-9.3%
O=C(COCc1cc(-c2ccc3c(c2)OCO3)on1)Nc1cccnc1Cl	2.9%
O=C(Cn1c2ccccc2c(=O)c2ccccc21)N/N=C/c1cc([N+](=O)[O-])ccc1N1CCCCCC1	99.4% (active)
CCOc1ccc(N(C)C(=O)CCc2nnc3ccc(N4CCOCC4)nn23)cc1	-3.3%
C/C(N)=C(/C#N)C(=O)COC(=O)c1cc(-c2ccc(Br)cc2)nc2ccccc12	-2.7%
CC(C)[C@H](NC(=O)C1CCN(S(=O)(=O)c2ccccc2)CC1)C(=O)NCc1ccccc1	12.2%

Compound	inhibition
CC1=C(C(=O)OC(C)C)C(c2ccc(Cl)cc2)n2c(s/c(=C\c3ccc(OCC(=O)O)cc3)c2=O)=N1 (stereo not given)	97.4% (active)
CC1CCCN(CCCNC(=O)c2ccc3c(c2)N(Cc2ccccc2F)C(=O)c2ccccc2S3(=O)=O)C1 (stereo not given)	-12.5%
O=C(O)CCC(=O)N1N=C(c2ccccc2)CC1c1ccc(Br)cc1 (stereo not given)	-7.5%
CCc1ccc(CN(C)C(=O)c2ccc3c(c2)OCCO3)cc1	11.2%
Cn1c2ccccc2c(=O)c2c(=O)n(C3CCCCCC3)c(C3CCCCC3)nc21	95.7% (active)
Cc1cc(C(=O)O)ccc1-c1ccc(/C=C2\SC(=O)N(CC(=O)Nc3ccc4c(c3)OCO4)C2=O)o1	96.8% (active)
CN(C(=O)COC(=O)c1cc(-c2ccco2)nc2ccccc12)C1CCS(=O)(=O)C1 (stereo not given)	98.4% (active)
CN1C=CC=C/C1=C1/SC(=S)N(Cc2ccccc2)C1=O	-8%
COc1ccc2nc(C)cc(SCC(=O)N/N=C/c3c(OC)ccc4ccccc34)c2c1	92% (active)
NC(=O)C(c1ccc(F)cc1)c1ccc(C(=O)c2ccccc2)cc1 (stereo not given)	18.3%
C/C(=N\N1CCN(c2ccccc2)CC1)c1ccc(O)cc1	-1.9%
O=C(O)c1ccc(/C=N/NC(=O)c2cc3c(ccc4ccccc43)o2)cc1	98.7% (active)
CN(CCO)CCOCCOc1cccc2ccccc12	-15.7%
O=C(CCc1nnc2ccc(NCc3ccccc3)nn12)NC1CCCCC1	4.6%
COc1ccc(-c2nnc(SC(C)C(=O)NNC(=O)c3ccc(C)cc3)o2)cc1 (stereo not given)	-2.9%
CCCCCCC(=O)Nc1nc(C)c(-c2csc(Nc3cc(OC)ccc3OC)n2)s1	11.7%
Cc1cccc(NC(=O)COc2ccc(/C=C\c3[nH]c(=O)[nH]c(=O)c3[N+](=O)[O-])cc2)c1	98.7% (active)
CN(C)c1ccc(NS(=O)(=O)c2cc3c4c(c2)CC(=O)N4CCC3)cc1	-8%
O=C(Nc1ccccc1C(=O)O)c1ccc2c(c1)C(=O)N(c1cccc([N+](=O)[O-])c1)C2=O	2.4%
Cc1cc(OCc2cc(C(=O)N(C)CCCN3CCOCC3)no2)cc(C)c1Cl	-10.5%
